Bioassay records (PubChem)
In the library only some 3.2% were active in any assay of this set; here they are far more common.
ERAP1 HTS inh: human ERAP1 aminopeptidase inhibitors, primary screen, biochemical, single point, plate reader; Endoplasmic reticulum aminopeptidase 1 (Homo sapiens), Q9NZ08; recombinant ERAP1, Leu-AMC fluorescence, 60 min; hit rate 0.15% among 340,000; inhibition, % at 10.7 µM;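 active = mean replicate inhibition of at least 30%, or all replicates individually reaching that 30% level; inactive = mean below 30% and not every replicate reaching it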;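 also: 0% = neutral control wells and 100% = L-leucinethiol positive control wells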
Target sequence (Q9NZ08 whole entry, looked up): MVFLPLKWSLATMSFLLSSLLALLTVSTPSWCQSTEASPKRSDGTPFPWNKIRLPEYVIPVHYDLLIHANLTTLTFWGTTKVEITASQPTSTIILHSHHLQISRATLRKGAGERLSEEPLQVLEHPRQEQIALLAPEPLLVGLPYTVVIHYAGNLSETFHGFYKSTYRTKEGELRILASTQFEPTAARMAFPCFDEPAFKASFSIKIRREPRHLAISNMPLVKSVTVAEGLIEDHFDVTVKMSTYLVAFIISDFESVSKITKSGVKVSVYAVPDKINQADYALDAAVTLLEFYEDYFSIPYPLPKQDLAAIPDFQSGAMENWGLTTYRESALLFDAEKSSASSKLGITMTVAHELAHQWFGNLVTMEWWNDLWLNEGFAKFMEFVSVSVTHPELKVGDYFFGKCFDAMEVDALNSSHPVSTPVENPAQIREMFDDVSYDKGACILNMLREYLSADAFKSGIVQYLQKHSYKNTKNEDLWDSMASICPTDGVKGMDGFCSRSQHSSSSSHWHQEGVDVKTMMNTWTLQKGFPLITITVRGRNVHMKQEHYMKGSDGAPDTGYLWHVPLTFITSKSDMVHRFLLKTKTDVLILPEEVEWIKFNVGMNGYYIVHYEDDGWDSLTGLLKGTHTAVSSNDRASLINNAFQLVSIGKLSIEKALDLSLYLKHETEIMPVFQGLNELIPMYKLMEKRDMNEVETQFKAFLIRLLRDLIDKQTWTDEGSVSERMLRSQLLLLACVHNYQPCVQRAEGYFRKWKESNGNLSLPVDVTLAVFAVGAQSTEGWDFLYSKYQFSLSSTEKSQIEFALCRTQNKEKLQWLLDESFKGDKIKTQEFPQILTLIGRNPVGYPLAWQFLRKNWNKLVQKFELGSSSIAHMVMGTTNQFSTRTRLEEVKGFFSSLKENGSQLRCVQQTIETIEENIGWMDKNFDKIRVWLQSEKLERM
PGC1a acetyl inh: inhibitors of PGC1a acetylation signal, primary screen, cell-based, U2OS, AlphaScreen, inhibitor mode | AID 651687, 2012 | hit rate 0.17% among 350,000 | inhibition, % at 15.6 µM | AlphaScreen anti-acetyl-lysine; with virally co-expressed GCN5 acetyltransferase;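 active = every replicate shows inhibition of at least 40%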;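 also: 0% = neutral control wells and 100% = positive control wells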
CaV13 FRET inh: Primary screen for inhibitors of IQ motif and Ca2+-dependent inactivation inhibitor domain binding in CACNA1D, Förster resonance energy transfer in living cells, …; HEK cells, CFP/YFP FRET ICDI-IQ, plate reader, 10 min; percent FRET-ratio fall versus neutral wells; inhibition, % at 12.3 µM; hit rate 0.098% among 340,000; AID 743397;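 active = mean replicate inhibition of at least 30% and at least 1% of replicates passing that level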;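 also: 0% = median of the neutral control wells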
GSIS activator: GLuc luminescence reporter in INS-1E cells, primary screen for activators of glucose-dependent secretion of insulin | INS-1E GLuc reporter insulin secretion, 2-3 h | activation, % at 16.6 µM | hit rate 0.61% among 370,000 | AID 743287, 2014;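 active = lowest replicate activation of at least 40%, so every replicate reaches that level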;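 also: 0% = median of neutral control wells and 100% = median of IBMX positive control wells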
Ecoli rRNA inh: reduced GFP signal of wild-type E. coli, primary screen, bacterial rRNA inhibitor project, GFP/RFP fluorescence, OD600, single point; GFP signal change (wild-type ribosome), % (no concentration beside the values); E. coli WT GFP vs humanized-ribosome RFP mutants, 24 h; active compounds read low; DMSO median 0, no signal -100; hit rate 1.6% among 350,000;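 active = significant combined selectivity score with lowered wild-type GFP, culture density cut under 30%, mutant RFP and density less affected; inactive = any of these conditions unmet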
DENV2 CPE: inhibitors of DENV2 cytopathic effect, primary screen, cell-based, plate reader, single concentration; DENV2-infected cells, cytopathic effect rescue; CPE inhibition, % at 9.99 µM; hit rate 1.7% among 350,000; in the data active = CPE inhibition above about 20%, passing the limit was not always enough; tested in BHK-21 cells;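 also: 0% = median of neutral control wells and 100% = median of positive control wells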
Active calls of the source: *; ? = inconclusive; / = no result shown; ! = repeats disagree.

SMILES	ERAP1 HTS inh	PGC1a acetyl inh	CaV13 FRET inh	GSIS activator	Ecoli rRNA inh	DENV2 CPE
Cc1ccc(S(=O)(=O)N(C)C[C@H]2Oc3ccc(NC(=O)Nc4c(C)noc4C)cc3CC(=O)N([C@H](C)CO)C[C@H]2C)cc1	-0.8	4.2	/	6.9	2.1	1.9
CCNC(=O)[C@@H]1[C@@H](CO)[C@@H]2Cn3c(ccc(-c4ccccc4F)c3=O)[C@@H]2N1C	1.1	/	/	3.7	-1.4	-9.1
CC(C)NC(=O)Nc1ccc2c(c1)CC(=O)N([C@@H](C)CO)C[C@H](C)[C@H](CN(C)CC1CCCCC1)O2	2.4	/	/	2.9	2.5	-4.3
CCOc1cc(/C=C/C(=O)OCC(=O)NC2CCS(=O)(=O)C2)ccc1OCc1ccccc1 (stereo not given)	-1.2	3.2	-6.6	-5.0	-28.4*	-5.9
Cc1ccc(CC(=O)N(C)CC(=O)Nc2ccc(N3CCOCC3)cc2)cc1C	-0.3	/	-5.8	1.8	4.2	5.2
CC(=O)Nc1ccc(-c2ccnc3c2CC(C)(C(=O)Nc2cccc(OC(F)(F)F)c2)O3)cc1 (stereo not given)	-3.8	-1.5	-4.7	69.3*	-9.5	-4.4
CC(C)NC(=O)N1Cc2cc(C(=O)NC3CCCCC3)nc(-c3cccc(-c4cccnc4)c3)c2[C@@H]1CCO	-1.0	-1.3	-6.6	-26.0	-40.3*!	4.4
CC(C)(O)C#Cc1ccc([C@@H]2[C@@H](CO)N3CCCCN(C(=O)c4ccc(F)cc4)C[C@@H]23)cc1	3.6	-0.3	/	9.9	-1.9	82.8*
CCS(=O)(=O)Nc1ccc2c(c1)C(=O)N(C)C[C@H](OC)[C@@H](C)CN[C@@H](C)CO2	0.3	/	/	-0.7	5.0	24.7*
CCCCCCCCN1C(=O)[C@H](CC(=O)NCCCCc2ccccc2)C[C@@]2(C(=O)OC)CC(C)(C)CC=C12	-0.9	/	-15.0	-33.3	/	35.0*
c1cncc(C(c2nnnn2C2CCCCC2)N2CCCCC2)c1 (stereo not given)	-4.4	-16.7	1.6	-3.5	-20.0*	18.1
CCc1nnc(NC(=O)c2nc(S(=O)(=O)Cc3ccccc3)ncc2Cl)s1	-5.4	/	-5.3	6.0	4.2	14.9
C[C@H](CO)N1C[C@H](C)[C@H](CN(C)CC2CCCCC2)Oc2ccc(NC(=O)Nc3ccc4c(c3)OCO4)cc2CC1=O	2.9	7.0	/	-12.0	1.0	33.6*
CCCCc1c(-c2ccccc2F)ncn1CCc1ccccc1OC	0.4	/	-9.7	63.6*	-62.5	4.9
Cc1cc(C)n2c(NC3CCCCC3)c(-c3ccccn3)nc2n1	0.5	/	-11.9	-6.0	0.8	29.0*
O=C(Nc1ccc2c(c1)CCC2)c1cccc(OC(F)F)c1	2.7	-7.0	-5.2	-16.9	-24.1*	0.3
COCCNc1nc(NCCCN2CCCC2=O)c2sccc2n1	-2.6	/	-4.4	9.2	7.9	8.9
CCO[C@@H]1OC(C(=O)NCc2nc3ccccc3[nH]2)=C[C@H](c2coc3ccccc3c2=O)[C@H]1CCCO	-2.6	-3.4	-3.5	10.2	-13.9	50.2*
C=CCNC(=O)c1cc(-c2ccc3c(c2)OCO3)on1	5.2	/	-3.5	43.3*	10.0	-9.2
COc1ccc(S(=O)(=O)N(C)C[C@@H]2OCCCC[C@H](C)Oc3ccc(NC(=O)Cc4ccccc4)cc3C(=O)N([C@H](C)CO)C[C@H]2C)cc1	-4.2	-4.8	/	-19.8	-1.0	12.8
O=C(NNc1ccc([N+](=O)[O-])cc1)Nc1ccccc1	-5.3	-3.0	-11.9	-9.4	9.2	1.7
Cc1ccc(S(=O)(=O)N[C@@H]2CC[C@@H](CCn3cc(-c4ccccc4F)nn3)O[C@@H]2CO)cc1	1.3	3.0	/	0.3	0.5	-5.2
CO[C@@H]1CN(C)C(=O)c2ccc(NS(=O)(=O)c3cccc(F)c3)cc2OC[C@@H](C)NC[C@@H]1C	-4.7	-0.1	/	-1.5	1.0	71.2*
COc1ccc([C@@H]2CC=C(C(=O)O)[C@H](c3cccc(Cl)c3)N2S(=O)(=O)c2ccc(C)cc2)cc1OC	6.1	/	-6.8	-3.5	-15.1	-9.6
CC(=O)c1ccc(NC(=S)NC(C)c2ccc(Cl)cc2Cl)cc1 (stereo not given)	3.7	-9.5	-6.9	-27.1	-48.5*	/
SMILES	ERAP1 HTS inh	PGC1a acetyl inh	CaV13 FRET inh	GSIS activator	Ecoli rRNA inh	DENV2 CPE
O=C(C[C@H]1CC[C@@H](NC(=O)CC2CC2)[C@@H](CO)O1)NCc1ccc(-c2ccccc2)cc1	-2.0	-4.4	/	-0.3	-1.2	48.0*
Cc1cccn2c(=O)c3cc(C(=O)NC4CCCC4)c(=N)n(CC4CCCO4)c3nc12 (stereo not given)	-310.3	11.9	5.8	6.0	3.5	-2.9
COCCN(C(=O)COC(=O)Cc1c(C)nc2ccccc2c1C)c1c(N)n(CC(C)C)c(=O)[nH]c1=O	2.5	-0.9	-18.7	/	/	13.3
C[C@@H]1CCCCO[C@H](CN(C)C(=O)Nc2ccccc2)[C@H](C)CN([C@H](C)CO)C(=O)c2cc(NS(=O)(=O)c3cn(C)cn3)ccc2O1	0.2	6.3	/	1.8	3.5	-4.7
COc1ccc(NC(=S)NNC(=S)Nc2cccc(C(F)(F)F)c2)cc1	/	-28.4	-1.5	-26.4	-24.0*	-4.9
C#CCn1ccc(O)c(Cc2c(F)cccc2Cl)c1=O	-4.4	-8.3	-1.6	18.0	2.3	-0.1
Cc1cccc2sc(N(CCCN(C)C)C(=O)c3sc4ccccc4c3Cl)nc12	/	1.8	-5.6	2.2	/	/
COc1ccc(Cl)cc1NC(=O)N1CCN(c2ccccc2OC)CC1	1.3	2.4	-20.1	/	-30.5*	-0.2
C[C@@H]1CN([C@@H](C)CO)C(=O)c2cc(NC(=O)CCN3CCOCC3)ccc2O[C@H]1CN(C)S(C)(=O)=O	-2.5	27.3	/	20.0	4.2	-14.9
CCCCc1nc2cc(C(=O)NCc3nccn3CC)ccc2o1	-1.1	1.1	-7.5	-9.0	-1.8	?
O=C(c1ccc(F)cc1)N1CC2(C1)[C@@H](c1ccccc1)[C@@H](CO)N2Cc1ccccn1	-15.2	1.2	/	7.6	4.7	-6.0
COc1ccc2c3c(n(C)c2c1)[C@H](CO)N(C(=O)c1ccccn1)CC31CCN(C(C)=O)CC1	-3.7	0.5	/	7.9	-0.6	-1.3
CO[C@@H]1CN(C)C(=O)c2ccc(NS(C)(=O)=O)cc2OC[C@H](C)N(Cc2cccnc2)C[C@H]1C	-2.0	1.0	/	13.6	1.6	-2.1
COc1ccc(C(=O)OCc2c(-c3cccc(OC)c3)ncc3ccccc23)cc1	/	-2.9	-5.0	-4.2	0.1	21.9*
COc1ccccc1C#Cc1ccc2c(c1)[C@H]1[C@H](CCN1C(=O)c1ccncc1)[C@H](CO)N2	/	0.8	/	/	/	36.0*
CC(C)C(=O)Nc1nnc(S(=O)(=O)N2CCc3ccccc32)s1	-4.0	0.5	-6.2	5.4	7.6	106.6*
C[C@@H]1CN([C@@H](C)CO)S(=O)(=O)c2ccc(C#CC3CC3)cc2O[C@H]1CN(C)C(=O)c1cnccn1	1.3	0.2	/	-1.3	-17.8	-4.6
